Common to all, as to assay: protein-binding microarray (PBM); PBM: ~300 nM protein, 6 mM HEPES pH 7.8, 80 mM KCl, 0.5 mM EDTA, 0.5 mM EGTA, 6% glycerol, 35 ng/ul poly-dIdC, 1% milk, 1 h, room temperature; Ap Aiptasia and Nv Nematostella (sea anemones) / Co Capsaspora / Aq Amphimedon (sponge) / Dm Drosophila / Hu human; RHD is the Rel homology domain; high values mean tight binding
Common to all, as to settings: dsDNA, one strand shown

One assay has as its target T1, GST-Ap-NF-kB RHD (Exaiptasia pallida (Aiptasia), UniProt A0A913YAJ5 2-422).
T1 sequence: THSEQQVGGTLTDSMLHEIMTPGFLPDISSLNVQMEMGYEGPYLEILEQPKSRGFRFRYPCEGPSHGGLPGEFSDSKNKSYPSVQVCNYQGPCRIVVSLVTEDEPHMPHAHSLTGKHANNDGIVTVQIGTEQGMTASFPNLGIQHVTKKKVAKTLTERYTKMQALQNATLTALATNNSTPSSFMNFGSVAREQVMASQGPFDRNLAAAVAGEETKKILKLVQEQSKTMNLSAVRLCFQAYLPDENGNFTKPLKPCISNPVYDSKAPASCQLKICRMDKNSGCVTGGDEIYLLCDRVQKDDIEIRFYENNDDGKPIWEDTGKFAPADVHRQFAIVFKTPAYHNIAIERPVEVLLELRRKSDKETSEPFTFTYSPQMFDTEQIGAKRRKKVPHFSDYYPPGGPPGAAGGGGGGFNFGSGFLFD

Assay [1] concerns the target T2, GST-Nv-NF-kB (Cys allele) (Nematostella vectensis, UniProt E5G601 2-411).
T2 sequence: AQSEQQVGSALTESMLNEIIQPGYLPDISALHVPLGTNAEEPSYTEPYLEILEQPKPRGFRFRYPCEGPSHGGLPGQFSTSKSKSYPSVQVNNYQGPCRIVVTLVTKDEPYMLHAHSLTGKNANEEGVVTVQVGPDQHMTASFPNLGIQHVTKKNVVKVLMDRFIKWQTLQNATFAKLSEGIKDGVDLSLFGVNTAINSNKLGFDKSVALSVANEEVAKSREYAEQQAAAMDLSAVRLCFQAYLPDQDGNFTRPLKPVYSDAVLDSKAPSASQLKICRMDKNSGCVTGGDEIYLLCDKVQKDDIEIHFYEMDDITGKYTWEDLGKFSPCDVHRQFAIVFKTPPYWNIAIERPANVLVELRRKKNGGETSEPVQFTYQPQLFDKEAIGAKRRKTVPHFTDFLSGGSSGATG

For assay [2], the target named is T3, GST-Nv-NF-kB (Ser allele) (Nematostella vectensis, UniProt A7UNT2 2-411).
T3 sequence: T2 sequence with Q21R, C66S, S207N, E215Q, V217A, E225K, A268E, D399E

In a further assay the target is T4, GST-Co-NF-kB (Capsaspora owczarzaki, UniProt F1ARL5 200-546).
T4 sequence: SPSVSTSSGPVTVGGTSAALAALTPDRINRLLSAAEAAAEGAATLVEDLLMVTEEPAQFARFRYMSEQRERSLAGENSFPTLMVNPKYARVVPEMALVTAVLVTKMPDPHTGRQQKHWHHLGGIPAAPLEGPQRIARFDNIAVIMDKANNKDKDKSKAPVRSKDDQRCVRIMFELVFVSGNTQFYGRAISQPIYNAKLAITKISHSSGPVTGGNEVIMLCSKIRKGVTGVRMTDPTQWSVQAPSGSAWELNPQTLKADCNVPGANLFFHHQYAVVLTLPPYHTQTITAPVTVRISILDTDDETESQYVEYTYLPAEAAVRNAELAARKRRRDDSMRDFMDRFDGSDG

For a further assay, the target named is T5, GST-Dm-Relish (Drosophila melanogaster, UniProt Q94527 99-473).
T5 sequence: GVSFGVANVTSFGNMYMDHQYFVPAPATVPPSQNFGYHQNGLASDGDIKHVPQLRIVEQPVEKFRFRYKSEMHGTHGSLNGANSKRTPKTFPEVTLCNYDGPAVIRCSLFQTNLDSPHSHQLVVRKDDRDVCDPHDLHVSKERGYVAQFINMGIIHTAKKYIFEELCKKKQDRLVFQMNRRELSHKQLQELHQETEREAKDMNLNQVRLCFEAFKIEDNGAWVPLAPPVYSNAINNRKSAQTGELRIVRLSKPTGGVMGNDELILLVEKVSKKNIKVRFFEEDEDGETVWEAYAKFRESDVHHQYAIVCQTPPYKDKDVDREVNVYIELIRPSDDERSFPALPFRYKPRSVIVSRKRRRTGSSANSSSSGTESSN

The target in another assay is T6, GST-Aq-NF-kB (Amphimedon queenslandica, UniProt A9Y5G7 2-389).
T6 sequence: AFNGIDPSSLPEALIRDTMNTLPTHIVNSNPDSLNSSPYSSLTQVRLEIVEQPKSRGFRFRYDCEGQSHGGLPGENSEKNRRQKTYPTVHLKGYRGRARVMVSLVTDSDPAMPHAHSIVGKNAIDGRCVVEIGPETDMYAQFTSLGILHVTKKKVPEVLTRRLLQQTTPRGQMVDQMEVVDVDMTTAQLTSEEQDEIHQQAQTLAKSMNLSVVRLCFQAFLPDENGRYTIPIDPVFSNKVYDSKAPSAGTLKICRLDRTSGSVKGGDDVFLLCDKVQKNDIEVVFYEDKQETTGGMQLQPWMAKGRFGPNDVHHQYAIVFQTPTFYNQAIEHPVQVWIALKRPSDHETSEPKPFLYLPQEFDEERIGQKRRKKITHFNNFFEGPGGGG

The next assay concerns the target GST-Hu-p50 (Homo sapiens, UniProt P19838 7-356).

Changes are numbered by the printed parent chain.

The results in this text go back to PMC5700166.

Chain of GST-Hu-p50 (P19838 7-356): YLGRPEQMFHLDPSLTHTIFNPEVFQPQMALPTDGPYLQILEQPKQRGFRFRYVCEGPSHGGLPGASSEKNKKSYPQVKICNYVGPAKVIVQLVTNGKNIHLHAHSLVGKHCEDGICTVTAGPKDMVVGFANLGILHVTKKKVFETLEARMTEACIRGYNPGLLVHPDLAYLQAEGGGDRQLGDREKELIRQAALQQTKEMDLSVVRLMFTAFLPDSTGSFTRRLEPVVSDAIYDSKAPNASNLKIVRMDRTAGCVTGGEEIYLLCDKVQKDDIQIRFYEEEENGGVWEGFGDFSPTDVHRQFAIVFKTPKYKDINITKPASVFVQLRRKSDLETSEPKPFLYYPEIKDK

For the sequence “CCGATTAACATCAATAAACCCCCTGATGTTAATCGGGTCTTGATTCGCTTGACGCTGCTG”, the binding signal with GST-Ap-NF-kB RHD is 7.76 z-score; in assay [1], 6.85 z-score; in assay [2], 7.79 z-score; with GST-Co-NF-kB it was 2.94 z-score; with GST-Dm-Relish, 9.45 z-score; with GST-Aq-NF-kB it was 6.33 z-score. This sequence also showed a binding signal with GST-Hu-p50 of 6.85 z-score.
Take “CCGATTAACATCAAAAGTCCCCGTGATGTTAATCGGGTCTTGATTCGCTTGACGCTGCTG”: the binding signal in the assay with GST-Ap-NF-kB RHD was found to be 8.32 z-score; in assay [1], 8.18 z-score; in assay [2] it was 7.85 z-score; with GST-Co-NF-kB, 4.26 z-score; with GST-Dm-Relish, 9.25 z-score; with GST-Aq-NF-kB, 7.44 z-score. This sequence registered a binding signal with GST-Hu-p50 of 6.58 z-score.
As to “CCGATTAACATCAATTCACCCCCTGATGTTAATCGGGTCTTGATTCGCTTGACGCTGCTG”, the binding signal in the assay with GST-Ap-NF-kB RHD is 4.01 z-score; in assay [1] it was 3.65 z-score; in assay [2] it was 4.82 z-score; with GST-Co-NF-kB it was 6.74 z-score; with GST-Dm-Relish, 3.16 z-score; with GST-Aq-NF-kB, 4.11 z-score. Moreover, in the assay with GST-Hu-p50, the binding signal stood at 4.31 z-score.
Regarding “CCGATTAACATCACAAAGTCCCCTGATGTTAATCGGGTCTTGATTCGCTTGACGCTGCTG”, the binding signal in the assay with GST-Ap-NF-kB RHD came out at 7.77 z-score; in assay [1], 7.32 z-score; in assay [2], 7.65 z-score; in the assay with GST-Co-NF-kB it was 2.97 z-score; in the assay with GST-Dm-Relish it was 7.95 z-score; with GST-Aq-NF-kB, 6.4 z-score. This sequence also showed a binding signal with GST-Hu-p50 of 6.44 z-score.
As for “CCGATTAACATCAGGGGAATCAATGATGTTAATCGGGTCTTGATTCGCTTGACGCTGCTG”, the binding signal with GST-Ap-NF-kB RHD turned out to be 5.46 z-score; in assay [1], 6.47 z-score; in assay [2] it was 8.04 z-score; with GST-Co-NF-kB it was 5.78 z-score; with GST-Dm-Relish it was 5.48 z-score; with GST-Aq-NF-kB, 4.26 z-score. For the same sequence, the binding signal with GST-Hu-p50 came out at 4.98 z-score.
Regarding “CCGATTAACATCAGGGAAAGTTATGATGTTAATCGGGTCTTGATTCGCTTGACGCTGCTG”, the binding signal came to 3.92 z-score with GST-Ap-NF-kB RHD; 6.93 z-score in assay [1]; 6.19 z-score in assay [2]; 4.08 z-score in the assay with GST-Co-NF-kB; 2.29 z-score with GST-Dm-Relish; 6.81 z-score with GST-Aq-NF-kB. The sequence further gave a binding signal with GST-Hu-p50 of 4.76 z-score.
In the case of “CCGATTAACATCAGGACCCCCCCTGATGTTAATCGGGTCTTGATTCGCTTGACGCTGCTG”, the binding signal was determined as 7.35 z-score with GST-Ap-NF-kB RHD; 4.56 z-score in assay [1]; 3.23 z-score in assay [2]; 2.94 z-score in the assay with GST-Co-NF-kB; 6.37 z-score with GST-Dm-Relish; 7.44 z-score with GST-Aq-NF-kB. In the assay with GST-Hu-p50, this sequence yielded a binding signal of 4.44 z-score.
For “CCGATTAACATCAAACTTCCCCCTGATGTTAATCGGGTCTTGATTCGCTTGACGCTGCTG”, the binding signal in the assay with GST-Ap-NF-kB RHD amounted to 7.75 z-score; in assay [1], 7.86 z-score; in assay [2] it was 9.14 z-score; with GST-Co-NF-kB, 9.35 z-score; in the assay with GST-Dm-Relish it was 7.36 z-score; with GST-Aq-NF-kB it was 7.49 z-score. Moreover, the binding signal in the assay with GST-Hu-p50 was 6.72 z-score.
In the case of “CCGATTAACATCAACGATTCCCCTGATGTTAATCGGGTCTTGATTCGCTTGACGCTGCTG”, the binding signal turned out to be 5.94 z-score with GST-Ap-NF-kB RHD; 6.55 z-score in assay [1]; 8.86 z-score in assay [2]; 6.02 z-score with GST-Co-NF-kB; 3.74 z-score with GST-Dm-Relish; 4.38 z-score in the assay with GST-Aq-NF-kB. Further, the binding signal in the assay with GST-Hu-p50 is 5.62 z-score.
Regarding “CCGATTAACATCAGGGGAGTCCATGATGTTAATCGGGTCTTGATTCGCTTGACGCTGCTG”, the binding signal amounted to 6.16 z-score with GST-Ap-NF-kB RHD; 3.64 z-score in assay [1]; 4.15 z-score in assay [2]; 3.05 z-score with GST-Co-NF-kB; 6.79 z-score in the assay with GST-Dm-Relish; 4.34 z-score in the assay with GST-Aq-NF-kB. In the assay with GST-Hu-p50, the binding signal is 3.32 z-score.
Consider “CCGATTAACATCAGGGGGAAAAATGATGTTAATCGGGTCTTGATTCGCTTGACGCTGCTG”, for which the binding signal with GST-Ap-NF-kB RHD worked out at 6.66 z-score; in assay [1], 7.33 z-score; in assay [2] it was 9.96 z-score; in the assay with GST-Co-NF-kB it was 11.6 z-score; with GST-Dm-Relish, 4.64 z-score; in the assay with GST-Aq-NF-kB it was 5.88 z-score. This sequence showed a binding signal with GST-Hu-p50 of 7.07 z-score.
As for “CCGATTAACATCAGGAAGTCCCCTGATGTTAATCGGGTCTTGATTCGCTTGACGCTGCTG”, the binding signal in the assay with GST-Ap-NF-kB RHD was found to be 8.63 z-score; in assay [1], 8.97 z-score; in assay [2] it was 6.92 z-score; in the assay with GST-Co-NF-kB, 2.68 z-score; with GST-Dm-Relish it was 8.96 z-score; in the assay with GST-Aq-NF-kB, 8.77 z-score. Further, the binding signal with GST-Hu-p50 worked out at 6.94 z-score.
